Assay results published in PubChem BioAssay AID2284205 (EPA ToxCast).
Calls of active or inactive are those of the source. The calls were made as follows: active = hit-call score of the fitted dose curve at least 0.9, where 1 is the maximum; inactive = score below 0.9.

molecular target: Peroxisome proliferator-activated receptor gamma (Homo sapiens) (UniProt P37231); test: ERF_TW_NR_hPPARG: Eurofins (ERF) Nuclear Receptor (NR) Radioligand Binding LeadHunter Assay for human Peroxisome Proliferator-activated Receptor gamma (PPARg) Agonism, conducted at Taiwan lab site
Sequence (P37231 whole entry, looked up): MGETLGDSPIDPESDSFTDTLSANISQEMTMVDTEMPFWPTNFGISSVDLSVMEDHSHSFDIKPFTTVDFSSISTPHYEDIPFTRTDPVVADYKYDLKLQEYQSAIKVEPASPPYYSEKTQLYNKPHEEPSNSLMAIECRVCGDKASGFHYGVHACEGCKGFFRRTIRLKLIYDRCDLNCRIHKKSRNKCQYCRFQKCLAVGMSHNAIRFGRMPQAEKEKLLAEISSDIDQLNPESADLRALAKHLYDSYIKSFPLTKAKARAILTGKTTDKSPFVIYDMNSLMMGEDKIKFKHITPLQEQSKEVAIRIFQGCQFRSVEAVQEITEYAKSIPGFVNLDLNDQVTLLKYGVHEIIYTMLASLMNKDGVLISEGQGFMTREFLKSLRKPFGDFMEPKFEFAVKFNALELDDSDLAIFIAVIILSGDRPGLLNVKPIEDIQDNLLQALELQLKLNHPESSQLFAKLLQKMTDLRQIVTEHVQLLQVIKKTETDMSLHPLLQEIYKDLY
Protocol: ERF_TW_NR_hPPARG is a biochemical, single-readout assay that uses extracted gene-proteins in a cell-free assay. Measurements were taken 24 hour after chemical dosing in a 96-well plate. See PPARgamma Human NHR Binding (Agonist Radioligand) Assay, Panlabs.ERF_TW_NR_hPPARG is an assay component calculated from the ERF_TW_NR_hPPARG assay. It is designed to measure radioligand binding using a type of binding reporter as detected by scintillation counting with radiometry technology.Data from the assay component ERF_TW_NR_hPPARG was analyzed at the assay endpoint, ERF_TW_NR_hPPARG, in the positive analysis fitting direction relative to DMSO as the negative control and baseline of activity. Using a type of binding receptor, gain-of-signal activity can be used to understand changes in binding receptor as they relate to gene PPARG.To generalize the intended target to other relatable targets, this assay endpoint is annotated to the nuclear receptor intended target family, where the subfamily is non-steroidal.
Human recombinant PPARgamma-LBD expressed in insect cells are used in modified Tris-HCl buffer pH 7.2. A 0.03 ug aliquot is incubated with 5 nM [3H]Rosiglitazone and 1 ug anti-GST antibody for 24 hours at 4C. Non-specific binding is estimated in the presence of 10 uM rosiglitazone. Receptors are counted to determine [3H]Rosiglitazone specifically bound. Compounds are screened at 10 uM.Test Sample Requirements: Minimum for 1) Screen: 25 ul of 10 mM stock -OR- 1 mg (pre-weighed). 2) Dose Response: 60 ul of 10 mM stock -OR- 1 mg (pre-weighed).

Compound	AC50
O=C(O)C(F)(F)C(F)(F)C(F)(F)C(F)(F)C(F)(F)C(F)(F)C(F)(F)C(F)(F)Cl	13.4 µM (active)
O=S(=O)(O)C(F)(F)C(F)(F)C(F)(F)C(F)(F)C(F)(F)C(F)(F)C(F)(F)F	31.7 µM (active)
O=C(CC(=O)C(F)(F)C(F)(F)C(F)(F)F)c1cccs1	7.47 µM (active)
